Source: PubChem BioAssay (several laboratories)
Compounds with a hit are over-represented: about 2.7% of the library has one in this group of screens.
SENP6 block = SENP6 protease inhibition. Q9GZR1. inhibition, % at 10 µM. 330,000 tested, 1.8% active. Recombinant SENP6 catalytic domain, aminoluciferin luminescence. AID 2599;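 active = inhibition above about 50% at the single tested dose, limit read from the data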;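 note: plate controls were DMSO wells with enzyme for no effect and DMSO wells lacking enzyme for full effect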
Target sequence (Q9GZR1 628-1112 limits assumed): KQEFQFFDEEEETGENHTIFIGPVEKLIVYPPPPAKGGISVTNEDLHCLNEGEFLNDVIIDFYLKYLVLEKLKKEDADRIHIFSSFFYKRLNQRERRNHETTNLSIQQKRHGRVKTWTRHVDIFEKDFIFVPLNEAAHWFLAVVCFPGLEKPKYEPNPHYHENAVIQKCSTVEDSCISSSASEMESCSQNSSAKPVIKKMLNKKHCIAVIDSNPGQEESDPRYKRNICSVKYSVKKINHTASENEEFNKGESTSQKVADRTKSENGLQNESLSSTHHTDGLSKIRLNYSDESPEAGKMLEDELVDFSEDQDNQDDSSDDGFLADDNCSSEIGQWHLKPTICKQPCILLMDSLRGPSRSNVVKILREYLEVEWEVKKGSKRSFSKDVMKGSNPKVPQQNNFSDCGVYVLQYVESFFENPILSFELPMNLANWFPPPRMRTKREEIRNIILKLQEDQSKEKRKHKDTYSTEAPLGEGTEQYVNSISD
SENP8 block-1 = inhibitors of human SENP8 protease. 360,000 tested, 0.64% active. inhibition, % at 20 µM. Q96LD8. recombinant SENP8, Nedd8 substrate fluorescence; in the data active = inhibition mostly above about 40%, no sharp cut-off; inactive = mostly below about 27%
SENP7 block = inhibitors of human SENP7 protease. Q9BQF6. recombinant SENP7, Z-RLRGG-aminoluciferin luminescence, 40 min. inhibition, % at 5 µM. 330,000 tested, 1.5% active. AID 434973;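 active = inhibition above about 50% at the single test dose, limit read from the data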;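 note: plate controls were DMSO with enzyme for no effect and no enzyme buffer wells for full effect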
SENP8 block-2 = SENP8 protease inhibition; purified SENP8, Z-RLRGG-aminoluciferin cleavage, luminescence; inhibition, % at 10 µM; 330,000 tested, 1.2% active; AID 2540; in the data active = inhibition above about 50%
HSP90 inh = HSP90 refolding inhibition in rabbit reticulocyte lysate; 290,000 tested, 0.91% active; inhibition, % at 5.6 µM; luciferase refolding luminescence, 3 h; AID 1789;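 active = inhibition above the screen-wide mean plus 3 SD, computed separately per campaign, cut at about 16% in these data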;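 note: 0% = DMSO wells and 100% = 60 µM geldanamycin wells; inhibitors lower the luminescence because luciferase stays unfolded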
* marks the source's active call; other numbers are inactive results; . = no result shown.

SMILES	SENP6 block	SENP8 block-1	SENP7 block	SENP8 block-2	HSP90 inh
Cc1cc(/C=N/Nc2ccc([N+](=O)[O-])cn2)c(C)n1-c1ccc(C(=O)O)cc1	1.9	49.9*	1.6	-3.5	0.0
Cc1cc(C)nc(NC(=O)Nc2ccc3c(c2)OCO3)c1	4.2	15.9	0.9	0.9	-0.7
Cc1[nH]c2c(C)cccc2c1CCNC(=O)c1ccc2c(c1[N+](=O)[O-])C(=O)c1ccccc1C2=O	-3.0	43.3*	6.4	7.4	-0.3
COc1ccc(C2CC(c3ccccc3OC(C)=O)=NN2C(=O)/C=C/c2ccccc2)cc1OC (stereo not drawn)	-1.5	-1.0	3.1	0.4	-1.8
CCC(=O)Nc1ccc(NC(=O)c2cc3ccccc3o2)c(OC)c1	21.8	-12.3	4.3	-5.7	-3.5
CC(=O)OCCn1c2nc(=O)[nH]c(=O)c-2nc2cc(C)c(C)cc21	28.1	16.1	22.5	16.5	20.3*
COc1ccc(/C=C2/C(=O)N(c3ccccc3)N=C2C)cc1	38.6	91.4*	47.2	11.2	.
COc1ccc(-c2nn(-c3ccccc3)cc2/C=N/Nc2ccc(Cl)c(C(=O)O)c2)cc1OC	-7.9	-358.6	-10.0	-5.0	16.6*
O=C(COC(=O)c1cccc(S(=O)(=O)N2CCOCC2)c1)c1ccccc1	2.7	9.9	4.6	3.3	2.3
Cc1ccc(S(=O)(=O)Cn2nnnc2C(C(C)C)N2CCc3ccccc3C2)cc1 (stereo not drawn)	29.3	64.3*	9.7	1.3	4.4
COc1cc(/C=N/NC(=O)CN(CCc2ccccc2)S(=O)(=O)c2ccc(NC(C)=O)cc2)cc(OC)c1OC	-11.8	23.4	-4.9	1.2	-0.3
NC(=S)N=Nc1c(O)n(CCCl)c2ccc(Br)cc12	-25.9	49.6*	-4.4	-5.3	1.5
O=C(CSc1nnc(-c2cnccn2)n1Cc1ccco1)c1ccc2ccccc2c1	5.9	-8.1	0.9	2.4	-0.6
COc1ccc(Cc2c(-c3cccc(Cl)c3)nc3ccc(Br)cn23)c(C)c1	.	-69.6	.	.	.
CC1SC(c2ccccc2)N(CC(O)c2ccc([N+](=O)[O-])cc2)C1=O (stereo not drawn)	7.7	5.1	14.1	-2.7	0.9
Cc1ccc(C)c(S(=O)(=O)N2CCN(CC(=O)Nc3cc(C)on3)CC2)c1	14.4	21.8	3.0	-1.2	-1.3
N/C(=N\OC(=O)c1cc(Cl)ccc1Cl)c1ccccn1	51.3*	11.4	75.8*	64.8*	14.7
Cc1cc2c(cc1C)C(=O)C(Br)=C(N)C2=O	.	78.7*	.	.	.
CC(=O)c1ccc(NC(=O)c2noc3c2CCC3)cc1	30.9	7.0	18.3	7.9	21.3*
Cc1ccc(C(=O)/C=C/Nc2ccc([N+](=O)[O-])cc2Br)cc1	-13.6	-18.4	3.0	-2.0	6.8
O=C(O)c1cc(N/N=C/C=C/c2ccccc2[N+](=O)[O-])ccc1Cl	-11.0	23.7	36.8	52.4*	15.7
Cn1nc(-c2ccccn2)nc2c(=O)n(C)c(=O)nc1-2	-7.9	93.4*	95.6*	96.8*	86.6*
CC1=NN(c2ccccc2)C(=O)/C1=C/C=C/C=C/N(C)C	0.9	23.0	5.7	6.4	-2.7
Cc1ccc(S(=O)(=O)/N=C2\C=C(NS(=O)(=O)c3ccccc3)C(=O)c3ccccc32)c(C)c1	.	49.6*	.	.	.
N/C(=N\OC(=O)c1ccc(Cl)cc1Cl)c1cccnc1	42.0	6.2	72.3*	60.7*	7.2
SMILES	SENP6 block	SENP8 block-1	SENP7 block	SENP8 block-2	HSP90 inh
CC(C)n1cnc2cc(NCc3nc4ccccc4n3C)ccc21	61.8*	-9.9	47.3	25.5	16.2*
CC(C)Cc1nc2sc3c(=O)n(N)cnc3c2c2c1COC(C)(C)C2	-11.9	-7.9	-2.7	-8.1	0.1
CC(C)c1ccc(S(=O)(=O)/N=C2\C=C(NS(=O)(=O)c3ccccc3)C(=O)c3ccccc32)cc1	.	61.6*	.	.	0.3
C=C(C)[C@H]1CC=C(C)/C(=N/NC(=O)CNc2ccccc2OC)C1	5.0	8.3	-2.4	-10.0	-6.8
CC1=NN(c2ccccc2)C(=O)C1=Cc1ccccc1	.	49.5*	.	.	.
CCOC(=O)C1=CN(CC)S(=O)(=O)NC1CC (stereo not drawn)	.	0.9	-7.8	.	.
CC(O)c1nc2cc([N+](=O)[O-])ccc2n1Cc1ccccc1 (stereo not drawn)	17.6	29.6	-9.8	12.2	-4.7
CC(C(=O)Nc1ccc(O)cc1C(=O)O)N1C(=O)/C(=C\c2cccs2)SC1=S (stereo not drawn)	34.4	61.5*	0.6	17.9	1.2
O=C(Nc1nnc(Cc2ccc(F)cc2)s1)Nc1ccccc1F	-6.3	26.6	2.8	-5.2	-0.4
CCN(CC)c1ccc2nc3ccc(N)cc3[n+](-c3ccccc3)c2c1	31.7	39.3*	17.4	35.7	.
CC(=O)c1cnc2c(-c3ccc(Cl)cc3)c(C)nn2c1C	10.6	10.1	-0.4	-5.6	2.4
CC1Cc2cc(/C=C3/SC(N4CCC(C(N)=O)CC4)=NC3=O)ccc2O1 (stereo not drawn)	-14.4	-71.3	-7.9	-12.7	-2.6
Cc1cc(O)c2c(c1O)C(=O)[C@]13C(=C2O)C(=O)[C@@H]2[C@@H](O)[C@H]1[C@@H]1[C@H](O)[C@H]3C(=O)C3=C(O)c4c(O)cc(C)c(O)c4C(=O)[C@]312	39.8	19.8*	8.8	35.4	.
CCN1C(=O)C(=Cc2cccc(OC)c2Oc2ccc([N+](=O)[O-])cc2[N+](=O)[O-])SC1=S	81.4*	33.4	54.5*	94.6*	3.9
CC1=NN(c2ccccc2)C(=O)/C1=C/c1ccc(Cl)cc1	40.8	41.4*	49.6	26.8	5.2
CCCCNC(=S)N/N=C/c1cccc(OCC)c1O	10.9	-423.6	1.6	8.5	-4.2
O=C(Nc1ccc(Cl)cc1)Nc1nnc(SCc2ccccc2)s1	-0.6	15.9	-9.3	-11.3	-1.8
CC(O)CNCCCOc1ccccc1OCc1ccccc1 (stereo not drawn)	9.9	15.8	7.5	-3.2	16.7*
COc1ccc(S(=O)(=O)N2CCOC2CNC(=O)C(=O)NCCCc2ccccc2)cc1 (stereo not drawn)	-12.9	-1.0	-0.8	-3.0	0.1
O=c1c(O)c(-c2cc(O)c(O)c(O)c2)oc2cc(O)cc(O)c12	13.3	38.9*	3.4	4.0	.
Cc1ccc2c(Cl)cc(Cl)c(OCC(=O)Nc3cc(S(=O)(=O)N(C)C)ccc3C)c2n1	-11.5	-10.3	-1.2	-1.2	9.0
Cc1[nH]c2ccccc2c1-c1nc(N)sc1C	-1.6	8.8	-3.0	-8.1	-3.3
COc1cccc(-c2[nH]nc3c2C(c2ccsc2)C(C#N)=C(N)O3)c1 (stereo not drawn)	29.1	-4.6	22.3	16.9	16.3*
Cc1ccc2nc(-c3ccc(SCC(=O)Nc4ccc5c(c4)OCCO5)nc3)[nH]c2c1	-27.3	-372.2	50.6*	-11.0	-2.1
O=C(Nc1ccc(N2CCOCC2)c(Cl)c1)c1ccc(Cl)cc1	-9.2	15.5	7.1	-12.4	-4.1
SMILES	SENP6 block	SENP8 block-1	SENP7 block	SENP8 block-2	HSP90 inh
O=C(N/N=C/c1ccc(Cl)cc1)c1n[nH]c2c1CCCC2	-7.9	3.7	-4.8	-7.7	2.3
COc1ccc(-c2csc(N(C)C(=O)c3cccs3)n2)cc1	-7.6	13.5	-8.9	-6.5	-1.4
O=C1C(Nc2ccccc2)=C(NS(=O)(=O)c2ccccc2)C(=O)c2ccccc21	13.7	38.8	8.8	9.1	-6.3
COc1cccc(-c2nc(CS(=O)(=O)CC(=O)Nc3c(C)cccc3C)c(C)o2)c1	3.4	10.5	10.4	0.8	71.7*
Cc1ccc(-n2sc3ccccc3c2=O)cc1	93.9*	13.5	76.7*	85.7*	-1.8
CCOc1cc(N2CCOCC2)c(OCC)cc1NC(C)C(=O)N1CCN(CC)CC1 (stereo not drawn)	.	57.8*	.	.	0.8
CCN1C(=NCCCOC(C)C)N[C@@H](c2ccccc2)[C@H](C(=O)OC)[C@H]1C	-13.1	14.2	-3.2	-6.1	.
